Shown are actives, neighbours in structure and some others; about 10% of the full set was active somewhere.
CCT chaperon mod – modulators of cytosolic chaperonin (CCT/TRiC) activity; purified chaperonin ATPase assay, HTRF ADP detection, 30 min; activity change, % (no concentration beside the values), hits read low; 360,000 tested, 0.3% active; in the data active = activity change below about -30%
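We incubate TRiC, 40 or 20 nM final, with library compounds at 76 uM and 10 uM ATP for 30 min at 37 °C. ADP formed is detected with Transcreener HTRF reagents after 30 min at room temperature.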
Sfp inh – Sfp phosphopantetheinyl transferase inhibition. Q9F4F7. Biochemical Sfp PPTase activity, qHTS. Potency, µM, for inactives: largest response in the series, negative = inhibition, hits mostly inhibitors. 310,000 tested, 3.5% active. AID 1490;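 note: the enzyme is Sfp with the accession as filed and its product quenches rhodamine fluorescence; potency is the fitted concentration of half-maximal effect; 0% = enzyme reaction without inhibitor and -100% = no enzyme wells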
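Sfp 15 nM + cpd, 15 min RT; start w/ rhodamine-CoA 5 uM, BHQ-2-YbbR 12.5 uM (final); 50 mM Hepes pH 7.6, 10 mM MgCl2, 0.01% NP-40, 0.01% BSA; read 525/598 nm at 0 and 30 min.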
MmCpn inh – blocks the Methanococcus maripaludis chaperonin Mm-Cpn; purified Mm-Cpn ATPase, ADP Transcreener TR-FRET; Potency, µM (highest dose often 76.9 µM), for inactives: top-dose activity, negative = inhibition, most hits filed as inhibitors; 330,000 tested, 0.031% active; AID 504842; note: potency is the fitted concentration of half-maximal effect; nearly all actives have a fitted effect of over 80% in size
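Quantitative HTS used 25 nM Mm-CPN and 10 uM ATP in magnesium/KCl Tris buffer, pH 7.4, with 1 mM DTT. Hydrolysis ran 30 min at 37°C; ADP was read by HTRF.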
VDR inh – blocks the human vitamin D receptor | P11473 | VDR-SRC2-3 peptide fluorescence polarization, 2 h | Potency, µM, for the others: max response, negative = inhibition, hits mostly inhibitors | 400,000 tested, 0.93% active; note: potency is the fitted concentration of half-maximal effect
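Reagent solutions, kept cold and dark, are dispensed first; compounds are then pinned in at 23 nl, plates briefly spun, and incubated 2 h at ambient temperature. Inhibition of VDR–SRC2-3 peptide binding is read by fluorescence polarization.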
G9a inh – blocks human histone lysine methyltransferase G9a | Potency, µM (doses to about 102 µM), without a hit: at the highest dose activity, negative = inhibition, actives largely listed as inhibitors | 350,000 tested, 8.8% active | Q96KQ7 | G9a H3K9 monomethylation, AlphaScreen, 2 h; note: potency is the fitted concentration of half-maximal effect; nearly all actives have a fitted effect of over 75% in size
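G9a (20 nM) was preincubated 15 min with compound, then reacted 2 h at room temperature with 500 nM biotin-H3K9 peptide and 20 µM SAM. Monomethyl-H3K9 detected by AlphaScreen using anti-H3K9me1 antibody.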
PLK1 PBD inh – PLK1 (human) polo-box domain binding inhibition; P53350; Plk1 PBD binding of FITC phosphopeptide, fluorescence polarization; Potency, µM, for the others: max response, negative = inhibition, usual class: inhibitors; 360,000 tested, 2.8% active; note: potency is the fitted concentration of half-maximal effect; series mostly up to about 57 µM; nearly all actives have a fitted effect of over 65% in size
Target sequence (P53350 whole entry, looked up, the tested form may be a part): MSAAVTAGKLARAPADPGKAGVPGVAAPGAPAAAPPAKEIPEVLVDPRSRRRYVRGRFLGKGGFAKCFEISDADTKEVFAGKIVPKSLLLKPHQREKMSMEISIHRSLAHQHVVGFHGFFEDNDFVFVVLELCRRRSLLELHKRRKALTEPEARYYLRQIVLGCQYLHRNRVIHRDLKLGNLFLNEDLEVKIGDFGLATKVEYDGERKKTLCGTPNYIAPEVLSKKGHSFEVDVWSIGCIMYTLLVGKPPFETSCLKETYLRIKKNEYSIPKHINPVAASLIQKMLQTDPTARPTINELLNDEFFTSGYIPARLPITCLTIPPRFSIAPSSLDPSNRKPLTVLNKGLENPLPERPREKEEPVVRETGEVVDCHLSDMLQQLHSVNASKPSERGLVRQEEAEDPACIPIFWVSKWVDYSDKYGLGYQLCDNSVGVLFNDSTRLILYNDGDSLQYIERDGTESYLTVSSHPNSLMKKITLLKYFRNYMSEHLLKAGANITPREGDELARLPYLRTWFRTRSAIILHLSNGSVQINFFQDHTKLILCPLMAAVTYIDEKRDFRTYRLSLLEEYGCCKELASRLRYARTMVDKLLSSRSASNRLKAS
* hit, by the source's call; ? = inconclusive; · = no result shown; ! = repeats disagree; [ ] = another dose, or the depositor's remark. Unless noted, calls come from the whole dose curve; as a rule, active = well fitted curve in the direction sought with a large enough effect; inconclusive = small, poorly fitted or top-dose-only effect, or another doubt; inactive = no such curve, though single readings can be large; an effect the other way counts as inactive or inconclusive. Unless noted, % is set by controls: 0 for no effect and ±100 for the full control effect.

SMILES	CCT chaperon mod	Sfp inh	MmCpn inh	VDR inh	G9a inh	PLK1 PBD inh
Cc1c(O)c(CN2CCCC2)cc2c1oc(=O)c1ccccc12	-1	14%	-10%	8%	22µM*	-11%
COc1ccc(N2C(=O)CC(N3CCC(O)(c4cccc(C(F)(F)F)c4)CC3)C2=O)cc1 (stereo not drawn)	1	-1%	1%	12%	40µM*	-18%
COc1ccc(CN(C)CC(=O)Nc2ccc(SC(F)F)cc2)cc1OC	0	4%	-1%	-19%	-39%	27µM*
CCOc1ccc(CC(=O)NC2CC(=O)N(c3ccc(C)c(C)c3)C2)cc1 (stereo not drawn)	·	·	·	3%	17%[59 µM]	·
COc1ccccc1-n1nc(-c2ccccc2)c2cnc3c(F)cc(F)cc3c21	·	·	·	-14%	3%[59 µM]	·
O=C(O)c1cccc(-n2cccc2/C=C2/NC(=O)N(c3ccc(Cl)cc3)C2=O)c1	-3	14µM*	-2%	5%	1.4µM*	4.7µM*
C[C@]12c3[nH]c4cc(-c5ccco5)ccc4c3CCN1C(=O)[C@@H](CC(=O)NCCc1ccccn1)C[C@@H]2C(=O)N1CCCCC1	0	·	-1%	-5%	·	-7%
O=C(c1ccc(Sc2cccc(Cl)c2)c([N+](=O)[O-])c1)N1CCN(c2ccccn2)CC1	-6	7%	0%	-17%	16µM*	-11%
COC(=O)[C@@]1(C)[C@H]2C(=O)N(C)C(=O)[C@H]2[C@H]2CN=C(SCC(=O)c3ccccc3)N21	-2	·	0%	32µM*	·	24µM*
COc1cc(C(=O)N2CCc3c([nH]c4ccccc34)C2c2ccc(C)cc2)cc(OC)c1OC (stereo not drawn)	·	·	·	12%	?	·
O=C(O)CCc1ccc(-c2cccs2)n1-c1ccc(C(=O)O)cc1	-3	28µM*	-2%	-29%	14µM*	?
Cc1cc(C)c2nc(N(CCCN(C)C)C(=O)c3ccc(S(=O)(=O)N4CC(C)OC(C)C4)cc3)sc2c1 (stereo not drawn)	-1	·	1%	-18%	?	-7%
COc1ccc(C(C(=O)NC2CCCC2)N(C(=O)c2snc(C(N)=O)c2N)c2cccc(O)c2)cc1 (stereo not drawn)	0	-8%	0%	11%	71µM*	?
C=CCNC(=S)NNc1nc(Nc2ccccc2)nc(N2CCCCC2)n1	-1	25%	0%	1%	?	-13%
O=C(N/N=C/c1ccc(OC(=O)c2cccs2)cc1)c1ccc(F)cc1	-1	-7%	-3%	-24%	-17%[59 µM]	-9%
Cc1cc(C)c2cc(C#N)c(SCC(=O)NCc3ccco3)nc2c1	-3	22µM*	-3%	7%	?	-13%
Cc1ccc(CN(Cc2ccco2)c2cnc(S(C)(=O)=O)nc2C(=O)Nc2ccccc2Br)o1	·	·	·	-8%	-51%[59 µM]	·
CCOc1ccc(-n2cc(-c3ccccc3)c3c(NCc4ccc(F)cc4)ncnc32)cc1	·	·	·	0%	-1%[59 µM]	·
CCCNC(=O)CN1C(=O)COc2ccc(S(=O)(=O)N3CC(C)CC(C)C3)cc21 (stereo not drawn)	-46*	14%	-1%	4%	32µM*	-11%
Cc1ccc(OCC(=O)Nc2nnc(S(=O)(=O)N3CCCCC3)s2)cc1	2	0%	-1%	14%	79µM*	?
COC(=O)c1sccc1NC(=O)c1ccccc1	-5	8%	2%	-6%	83%	-12%
COc1ccc(/C=N\Nc2ccc([N+](=O)[O-])cc2[N+](=O)[O-])c(C(=O)O)c1OC	0	79µM*	0%	-16%	25µM*	-3%
COc1ccc(CCNC(=O)C(=O)NCC(c2cccs2)S(=O)(=O)c2ccccc2)cc1 (stereo not drawn)	·	·	·	9%	15%[59 µM]	·
CCc1nnc(NC(=O)CN2CCC(O)(c3ccccc3OC)CC2)s1	-2	-13%	1%	-1%	-47%	-1%
O=[N+]([O-])c1cc(Cl)ccc1-c1nc(-c2ccccc2)no1	-1	-9%	-11%	-2%	10µM*	-1%
SMILES	CCT chaperon mod	Sfp inh	MmCpn inh	VDR inh	G9a inh	PLK1 PBD inh
COc1ccc(OCc2cc(C(=O)O)c(C)o2)cc1	·	19%	-1%	·	45µM*	·
CN1CCN(CC(=O)NN(Cc2ccccc2)c2ccccc2)CC1	-1	-15%	-1%	-18%	·	-14%
O=C1C(NS(=O)(=O)c2cccs2)=C(N2CCN(c3cccc(Cl)c3)CC2)C(=O)c2ccccc21	-6	-6%	-1%	4%	?	-11%
COc1ccccc1Nc1ncccc1[N+](=O)[O-]	-49*	0%	-1%	-5%	8.9µM*	-18%
COc1ccc(N/N=C(/C)c2cnnc(-c3ccccc3)n2)cc1	-2	-23%	-1%	-11%	1.4µM*	12%
Cc1ccc(Nc2nc(C3CC3)cs2)cc1	·	45µM*	0%	·	40µM*	·
Cc1ccc(CNS(=O)(=O)c2c(C)[nH]c(C)c2C(=O)N2CCCC2)cc1	-1	10%	1%	-1%	-3%	-17%
CCOc1ccc(N2CC(C(=O)Nc3nnc(SCCOC)s3)CC2=O)cc1 (stereo not drawn)	-2	11%	-1%	3%	71µM*	-9%
CSc1nnc(NC(=O)c2ccc(S(=O)(=O)N3CCOCC3)cc2)s1	-1	6%	-2%	-12%	10µM*	-17%
Cc1cc(-c2ccccc2)c2c(=O)n(-c3ccccc3)[nH]c2n1	-1	-14%	-4%	3%	11µM*	-5%
CC1CCN(c2cc(N3CCOCC3)c(F)cc2[N+](=O)[O-])CC1	1	-4%	2%	-4%	?	-10%
CO[C@@]1(NC(=O)C2SC(=C(C(N)=O)C(=O)O)S2)C(=O)N2C(C(=O)O)=C(CSc3nnnn3C)CS[C@@H]21 (stereo partly drawn)	-1	·	-2%	-18%	16µM*	-8%
Cc1ccc(NC(=O)N2CCC(NC(=O)c3ccco3)CC2)cc1	1	16%	-1%	12%	-3%	-8%
OC(COc1ccc(C2C=CCC2)cc1)CN1CCCCC1 (stereo not drawn)	-3	18%	0%	8%	40µM*	-9%
COc1ccc(C2(c3ccc(OC)cc3)NC(=O)N(CC(=O)Nc3ccccc3)C2=O)cc1	-1	13%	0%	4%	-2%[59 µM]	3%
CCC(C)c1ccc(C(C)NC(=S)NC2CCCCC2)cc1 (stereo not drawn)	2	16%	-1%	-19%	·	-4%
CCN(CC)CCNC(=O)c1c(O)c2cccc3c2n(c1=O)CCC3	-3	-8%	0%	-8%	56µM*	-3%
CC(C)NC(=S)N/N=C/c1ccc(N2CCOCC2)cc1	2	5%	-2%	-18%	15%[59 µM]	-2%
COc1ccc(CCNC(=O)CCc2cn(Cc3ccccc3Cl)c3ccccc23)c(OC)c1	·	·	·	-2%	?	·
Cc1cc2nc(CCl)cc(=O)n2[nH]1	0	-8%	0%	23%	11%	4%

From PubChem BioAssay
